# USP28 block – inhibitors of human USP28 deubiquitinase | Ubiquitin carboxyl-terminal hydrolase 28 (Homo sapiens), Q96RU2 | purified USP28, Ub-rhodamine cleavage fluorescence, 30 min | inhibition, % at 25 µM | 47,000 compounds, 3% hits
# OTUD3 block – inhibitors of human OTUD3 deubiquitinase; OTU domain-containing protein 3 (Homo sapiens), Q5T2D3; purified OTUD3, Ub-rhodamine fluorescence, 2 h; inhibition, % at 25 µM; 47,000 compounds, 0.7% hits; AID 1645858, 2021
# USP30 inh – inhibitors of human USP30 deubiquitinase; purified USP30, Ub-rhodamine cleavage fluorescence; inhibition, % at 25 µM; 47,000 compounds, 5.3% hits; AID 1645860, 2021
# USP17 block – inhibitors of human USP17 deubiquitinase | purified USP17, Ub-rhodamine cleavage fluorescence, 3 h | AID 1645855, 2021 | 47,000 compounds, 6.5% hits | inhibition, % at 50 µM
# Target sequence (A8MUK1 whole entry, looked up): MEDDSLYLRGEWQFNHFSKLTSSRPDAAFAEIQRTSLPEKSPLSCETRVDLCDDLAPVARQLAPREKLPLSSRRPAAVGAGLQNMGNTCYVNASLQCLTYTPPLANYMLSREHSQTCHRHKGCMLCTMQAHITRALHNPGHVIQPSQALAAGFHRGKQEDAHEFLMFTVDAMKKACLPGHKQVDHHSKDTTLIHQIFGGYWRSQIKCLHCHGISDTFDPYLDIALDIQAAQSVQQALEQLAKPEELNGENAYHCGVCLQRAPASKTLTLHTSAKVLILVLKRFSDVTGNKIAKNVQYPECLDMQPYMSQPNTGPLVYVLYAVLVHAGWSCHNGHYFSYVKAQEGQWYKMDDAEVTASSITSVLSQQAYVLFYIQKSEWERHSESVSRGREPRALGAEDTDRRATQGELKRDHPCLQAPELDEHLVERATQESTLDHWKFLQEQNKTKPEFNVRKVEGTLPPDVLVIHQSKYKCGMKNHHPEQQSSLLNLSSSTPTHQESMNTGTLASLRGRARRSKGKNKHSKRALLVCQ
# USP8 inh – inhibitors of human USP8 deubiquitinase. Ubiquitin carboxyl-terminal hydrolase 8 (Homo sapiens), P40818. purified USP8, Ub-rhodamine cleavage fluorescence, 30 min. inhibition, % at 20 µM. 47,000 compounds, 4.2% hits. AID 1645853, 2021
# A number is an active result; n = inactive; x = no result shown. Most compounds without a hit are left out; they make up all but 13% or so of the library. Cut-off read from the data, not from the text of the source: active = inhibition above about 30%; inactive = the rest.
SMILES,USP28 block,OTUD3 block,USP30 inh,USP17 block,USP8 inh
O=C(Nc1ccc(S(=O)(=O)N2CCCCC2)cc1)c1ccccn1,x,n,x,75,n
Cc1ccc(-n2cc(C(=O)N3CCc4ccccc4C3)nn2)cc1,n,n,n,n,n
COC(=O)c1ccccc1NC(=O)c1sccc1Oc1ccc(F)cc1[N+](=O)[O-],n,n,n,n,n
O=C(Nc1ccc2[nH]ccc2c1)C1CCN(S(=O)(=O)c2ccccc2)CC1,n,n,45,n,n
CCc1ccccc1NC(=O)N1CCCC(CN2CCc3ccccc3C2)C1 (configuration not stated),n,n,n,n,n
CCC(C)[C@H](NC(=O)[C@H](C(C)C)N1C(=O)N2CCc3c([nH]c4ccccc34)[C@@]2(C)C1=O)C(=O)NC1CCCC1 (some centres not stated),n,n,32,n,n
COc1cccc(CN2Cc3ccccc3OCC2=O)c1,n,n,n,n,n
Cc1cc(NC(=O)/C=C/c2ccccc2)c2ccccc2n1,n,n,n,n,n
COc1cccc(NC(=O)C2C3C=CC4(O3)C2C(=O)N(CCc2ccccc2Cl)C4C(=O)NC2CCCCC2)c1 (configuration not stated),n,32,39,39,n
COc1ccc(CNC(=O)CN2C(=O)c3cccc4cccc2c34)cc1,n,n,n,46,n
O=C(Nc1cccc(N2CCn3c(nc4ccccc43)C2)c1)c1cccc(Br)c1,x,n,x,30,n
COc1cccc(-c2ccnc3[nH]c(=O)[nH]c(=O)c23)c1,n,n,63,74,n
CC(C)n1c(=O)n(CC(=O)c2ccccc2)c2c(C(N)=O)nc(-c3ccco3)nc21,n,n,n,n,n
CCN(C=C1NC(=O)c2ccccc2N1)CC(=O)Nc1ccc(Cl)c(C(F)(F)F)c1,n,n,n,n,30.3
CCCC(=O)Nc1ccc(SCc2nnc(-c3ccccc3)o2)cc1,66,n,n,n,n
O=C(Cn1c(=O)[nH]c2c(-c3ccccc3)c[nH]c2c1=O)NCc1ccco1,x,n,x,45,n
COc1ccc(S(=O)(=O)c2ccc(NC(=O)c3cccc(Cl)c3)cc2C#N)cc1,n,n,n,32.5,n
CCOc1ccc(CC(=O)N2CCC3(CC2)NCCc2[nH]cnc23)cc1,n,n,n,n,n
Cc1ccn2c(=O)c(C(=O)NCc3ccc4c(c3)OCO4)cnc2c1,n,n,n,n,n
CC(C)[C@@H]1C[C@@H]2C[C@@H](NS(C)(=O)=O)C[C@]2(c2ccccc2)CO1,n,n,n,n,n
Cc1cccc(NCc2cc(=O)n3c(C)csc3n2)c1C,n,n,n,n,n
O=C(Nc1ccc2c(c1)ncn2C1CCCCC1)C1CC1,n,n,n,n,n
COc1ccc(-c2n[nH]c3c2C(=O)CC(c2ccccc2)C3)cc1 (configuration not stated),n,n,n,n,n
Cc1cccc(N(C(=O)Nc2ccc(Cl)cc2)C2=NCCC2)c1C,n,n,n,n,n
CCC1(c2ccccc2)NC(=O)N(CC(=O)N(c2ccccc2)C(C)C)C1=O (configuration not stated),n,n,37,n,n
SMILES,USP28 block,OTUD3 block,USP30 inh,USP17 block,USP8 inh
CC(C)[C@H]1CC[C@@]2(CO2)[C@H]2C(=O)OCC(C(=O)O)=C[C@H]12,71.2,55.0,63.9,72.7,n
Cc1c(Cl)cccc1S(=O)(=O)N1CCC2(CC1)CC2c1nc(-c2cccnc2)no1 (configuration not stated),n,n,35,n,n
Cc1cc(NC(=O)CN2CCCN(S(=O)(=O)c3ccc(F)cc3)CC2)ccc1Br,n,n,38,35,n
CCOc1ccc(-c2nc3c(cnn3-c3ccccc3)c(=O)[nH]2)cc1,n,n,n,37,n
O=S(=O)(c1ccc(Cl)cc1)N1CCN(Cc2nnnn2-c2ccc(F)cc2)CC1,n,n,n,n,n
O=C(Cc1ccc(F)cc1)N1CCC2(CC1)NCCc1[nH]cnc12,n,n,n,n,39
CCn1c(C(=O)O)c(CNCc2cccc(Cl)c2)c2ccc(OC)cc21,n,n,n,n,n
O=C(Nc1ccc(S(=O)(=O)NC2=NCCCCC2)cc1)c1ccccc1,n,n,n,n,n
O=C(Nc1ccncc1)C1Cn2ccnc2C2(CCN(C(=O)C3CC3)CC2)O1 (configuration not stated),n,n,n,n,n
COc1ccc(N(C(=O)CCCC(=O)Nc2ccccn2)C(C(=O)NC2CCCCC2)c2ccc(Cl)cc2)cc1 (configuration not stated),n,n,37.4,32.9,n
Cc1cc(-c2nnc(SCC(=O)N3CCCc4ccccc43)o2)no1,n,n,n,41,n
COc1cc(OC)cc(C(=O)NCCS(=O)(=O)N2CCN(c3ccccc3)CC2)c1,n,n,n,n,n
CN1CC(c2nc3ccccc3n2CCCOc2ccc(Cl)cc2)CC1=O (configuration not stated),n,n,n,n,n
COc1ccc(C(=O)N2CCOC23CCN(c2ccc([N+](=O)[O-])cc2)CC3)cc1,n,n,n,n,n
O=[N+]([O-])c1ccccc1C(c1c[nH]c2ccccc12)c1c[nH]c2ccccc12,n,n,n,54,82
CC(Oc1ccc(F)cc1)c1nnc(C2(c3ccccc3Cl)CCOCC2)o1 (configuration not stated),n,n,n,n,n
CC(C)COc1ccc(-c2nonc2NC(=O)C2COc3ccccc3O2)cc1 (configuration not stated),n,n,n,n,n
Cc1cccc(C(=O)N2C[C@H](OCC3CC3)[C@H]3OCCC[C@H]32)n1,n,n,n,x,n
COc1ccc(Cl)cc1NC(=O)COC(=O)C(Cc1c[nH]c2ccccc12)NC(=O)c1ccccc1Cl (configuration not stated),n,n,31,n,n
Cc1ccc2c(NCc3ccc4c(c3)OCO4)c(-c3nc(C)no3)cnc2n1,42.9,n,n,35.6,60.7
COc1ccc(-c2cn3ccc4cc(OC)c(OC)cc4c3c2-c2ccc(OC)c(OC)c2)cc1,n,n,n,n,31
O=C(Nc1ccccc1Br)c1cc2ccccn2n1,n,n,n,n,n
Cc1cnnn1-c1ccc(C(=O)Nc2ccc(Cl)cc2Cl)cc1,36.9,n,80.8,84.4,59.1
CCOc1ccccc1NC(=O)Cn1c(=O)n(CCC(=O)NCc2ccc3c(c2)OCO3)c(=O)c2sccc21,x,n,x,60,54
O=C(CN(Cc1ccc(Cl)cc1)S(=O)(=O)c1ccc(Cl)cc1)N1CCOCC1,n,n,63.4,n,n
O=C(CSc1nnc(C2COc3ccccc3O2)o1)N1CCCc2ccccc21 (configuration not stated),n,n,n,n,n
COc1ccc(-n2nnnc2CN2CCN(S(=O)(=O)c3ccc(F)cc3)CC2)cc1,n,n,n,33.6,n
NC(=O)c1cc(CC2CCCN(C(=O)c3cccc(F)c3)CC2)ncn1 (configuration not stated),n,n,n,n,n
Cc1cnnn1-c1ccc(C(=O)Nc2ccccc2F)cc1,n,n,34.0,n,n
